These results are taken from ChEMBL document CHEMBL3988442, “University of Dundee, Small-Polar-MMV Screening Library” (2021).

For some of these results: Results with a measured potency or affinity are listed apart.

What all share (set-up): scale not given: direction of the effect not stated beside the values
In assay [1] the target is Protein translocase subunit SecA (Escherichia coli (strain K12)) (UniProt P10408). The assay is described as follows: Assay to Identify E. coli SecA ATPase Inhibitors. In kind it is functional. The following applies: 30 µM.
Assay [2] addresses T1, Ubiquitin-activating enzyme e1, putative (Leishmania donovani (strain BPK282A1)) (UniProt E9BSI1).
T1 sequence (whole entry): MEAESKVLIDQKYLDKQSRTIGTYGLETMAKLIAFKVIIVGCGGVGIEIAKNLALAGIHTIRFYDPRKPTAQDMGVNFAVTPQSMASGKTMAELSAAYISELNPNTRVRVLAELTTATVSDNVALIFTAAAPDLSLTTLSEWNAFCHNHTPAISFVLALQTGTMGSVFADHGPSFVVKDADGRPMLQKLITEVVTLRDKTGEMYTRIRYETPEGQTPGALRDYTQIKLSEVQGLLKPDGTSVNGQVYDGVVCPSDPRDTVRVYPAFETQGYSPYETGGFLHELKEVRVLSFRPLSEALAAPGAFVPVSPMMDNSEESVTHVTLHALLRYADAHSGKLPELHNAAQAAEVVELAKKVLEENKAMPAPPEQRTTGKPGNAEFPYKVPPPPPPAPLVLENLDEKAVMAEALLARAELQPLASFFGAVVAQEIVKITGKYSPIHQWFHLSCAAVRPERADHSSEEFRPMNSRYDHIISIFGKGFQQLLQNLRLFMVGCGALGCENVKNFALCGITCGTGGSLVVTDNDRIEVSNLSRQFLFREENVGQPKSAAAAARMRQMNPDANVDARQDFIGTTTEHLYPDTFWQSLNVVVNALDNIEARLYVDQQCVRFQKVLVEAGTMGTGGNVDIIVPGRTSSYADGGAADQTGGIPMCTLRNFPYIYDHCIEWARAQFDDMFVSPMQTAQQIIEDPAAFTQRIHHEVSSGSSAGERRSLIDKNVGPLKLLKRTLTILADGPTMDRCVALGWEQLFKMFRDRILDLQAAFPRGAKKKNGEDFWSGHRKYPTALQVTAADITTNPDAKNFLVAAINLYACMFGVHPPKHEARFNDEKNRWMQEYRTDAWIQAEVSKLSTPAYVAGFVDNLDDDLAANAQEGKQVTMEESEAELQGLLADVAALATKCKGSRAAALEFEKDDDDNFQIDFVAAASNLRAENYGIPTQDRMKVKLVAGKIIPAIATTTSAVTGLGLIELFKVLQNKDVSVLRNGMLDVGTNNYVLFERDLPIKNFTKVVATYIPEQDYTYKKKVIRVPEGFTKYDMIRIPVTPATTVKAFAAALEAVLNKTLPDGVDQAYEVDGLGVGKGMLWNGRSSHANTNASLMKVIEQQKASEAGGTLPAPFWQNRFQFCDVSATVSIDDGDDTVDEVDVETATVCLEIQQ
The assay is described as follows: Leishmania donovani Ubiquitin Activating Enzyme (LdE1). In kind it is functional. The following applies: 30 µM.

In assay [3] the target is AMP-activated protein kinase, AMPK (Homo sapiens) (UniProt P54646+O43741+P54619+Q9UGJ0+Q9Y478+Q13131+Q9UGI9). Kind of assay: AMP-dependent Kinase enzyme assay. An in vitro enzyme assay that detects ADP turnover that is directly proportional to AMPK activity. This uses naive AMPK that is activated during the assay with MK-8722. Conditions: 30 µM. In kind it is functional.

In assay [4] the target is Sialic acid-binding Ig-like lectin 9 (Homo sapiens) (UniProt Q9Y336). Kind of assay: Hs-Siglec9 ALPHAscreen SOP 20170721. Conditions: 10 µM. (In general: Bead proximity is the source of the signal in Alpha formats.)
The next assay deals with Trypanosoma cruzi. The assay is described as follows: Trypanosoma cruzi phosphomannomutase and mannose-1-phosphate guanylyltransferase assay. In kind it is functional. Conditions: 10 µM.
The target of assay [5] is T2, Arginase-2, mitochondrial (Homo sapiens) (UniProt P78540).
T2 sequence (whole entry): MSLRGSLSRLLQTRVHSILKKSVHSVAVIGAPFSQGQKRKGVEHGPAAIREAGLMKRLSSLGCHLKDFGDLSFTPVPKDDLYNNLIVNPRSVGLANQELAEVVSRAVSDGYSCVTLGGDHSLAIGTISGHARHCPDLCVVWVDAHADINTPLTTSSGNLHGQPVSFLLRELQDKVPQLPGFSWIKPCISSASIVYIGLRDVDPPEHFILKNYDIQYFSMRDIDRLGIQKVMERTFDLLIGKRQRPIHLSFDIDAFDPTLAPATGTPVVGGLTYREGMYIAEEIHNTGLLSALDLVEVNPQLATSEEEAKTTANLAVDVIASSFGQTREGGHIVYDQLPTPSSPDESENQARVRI
Kind of assay: in vitro enzyme assay to detect the production of urea directly proportional to the activity of Arginase II. Note: in the data most compounds retested in dose-response had high values. In kind it is functional. Conditions: 33.3 µM.

Assay [6] addresses T3, Proteasome subunit beta (Trypanosoma cruzi) (UniProt O96673).
T3 sequence (whole entry): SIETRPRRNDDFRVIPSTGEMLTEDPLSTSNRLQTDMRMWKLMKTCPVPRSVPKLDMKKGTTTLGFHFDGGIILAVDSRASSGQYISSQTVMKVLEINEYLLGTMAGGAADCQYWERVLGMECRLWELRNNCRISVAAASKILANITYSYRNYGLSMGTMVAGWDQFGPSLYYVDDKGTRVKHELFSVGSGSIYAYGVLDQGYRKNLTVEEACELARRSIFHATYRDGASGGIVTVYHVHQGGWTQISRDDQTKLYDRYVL
Kind of assay: Trypanosoma cruzi proteasome chymotrypsin-like activity (TcProtChymo) assay. Note: in the data most compounds retested in dose-response had high values. In kind it is functional. Conditions: 9.37 µM.

For the next assay, the species on record is Homo sapiens. The assay is described as follows: To identify inhibition of the IFN signalling (Jak-Stat) pathway via expression of an eGFP reporter gene under the control of an IFN-stimulated response element (ISRE) containing MxA promoter. It is filed as functional. Conditions: 30 µM.
Assay [7] concerns the target T4, Tyrosyl-tRNA synthetase, putative (Trypanosoma cruzi (strain CL Brener)) (UniProt Q4DSP6).
T4 sequence (whole entry): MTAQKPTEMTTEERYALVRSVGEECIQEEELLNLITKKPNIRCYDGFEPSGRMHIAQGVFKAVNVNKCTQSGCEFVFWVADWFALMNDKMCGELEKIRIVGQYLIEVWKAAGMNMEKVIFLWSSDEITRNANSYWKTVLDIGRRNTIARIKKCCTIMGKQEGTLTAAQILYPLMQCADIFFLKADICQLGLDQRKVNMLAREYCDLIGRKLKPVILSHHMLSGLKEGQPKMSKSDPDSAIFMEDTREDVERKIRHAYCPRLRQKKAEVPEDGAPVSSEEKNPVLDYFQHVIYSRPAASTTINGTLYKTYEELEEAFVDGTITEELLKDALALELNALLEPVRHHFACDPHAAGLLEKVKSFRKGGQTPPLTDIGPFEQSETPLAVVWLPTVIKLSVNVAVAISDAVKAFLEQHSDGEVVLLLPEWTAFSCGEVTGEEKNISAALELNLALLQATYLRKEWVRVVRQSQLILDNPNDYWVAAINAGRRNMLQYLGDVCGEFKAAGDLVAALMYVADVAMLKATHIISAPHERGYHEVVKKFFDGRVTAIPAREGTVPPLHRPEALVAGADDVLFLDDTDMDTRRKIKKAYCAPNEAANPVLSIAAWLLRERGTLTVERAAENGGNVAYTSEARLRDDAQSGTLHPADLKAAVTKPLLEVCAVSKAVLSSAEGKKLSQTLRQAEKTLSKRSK
The assay is described as follows: Trypanosoma cruzi tyrosyl tRNA synthetase (TcYRS) _High Tyrosine SOP. Note: in the data most compounds retested in dose-response had high values. It is filed as functional. Conditions: 30 µM.

The target of assay [8] is T4, Tyrosyl-tRNA synthetase, putative (Trypanosoma cruzi (strain CL Brener)). The assay is described as follows: Trypanosoma cruzi tyrosyl tRNA synthetase (TcYRS) SOP. It is filed as functional. Conditions: 30 µM.
In assay [9] the target is Chromo domain-containing protein 1 (Saccharomyces cerevisiae (strain ATCC 204508 / S288c) (Baker's yeast)) (UniProt P32657). The assay is described as follows: ScCHD-1 Enzyme Inhibition Assay. Note: in the data most compounds retested in dose-response had high values. It is filed as functional. The following applies: 30 µM.
Sequence of Chromo domain-containing protein 1 (Saccharomyces cerevisiae (strain ATCC 204508 / S288c) (Baker's yeast)) (P32657 whole entry, the tested form may be a part): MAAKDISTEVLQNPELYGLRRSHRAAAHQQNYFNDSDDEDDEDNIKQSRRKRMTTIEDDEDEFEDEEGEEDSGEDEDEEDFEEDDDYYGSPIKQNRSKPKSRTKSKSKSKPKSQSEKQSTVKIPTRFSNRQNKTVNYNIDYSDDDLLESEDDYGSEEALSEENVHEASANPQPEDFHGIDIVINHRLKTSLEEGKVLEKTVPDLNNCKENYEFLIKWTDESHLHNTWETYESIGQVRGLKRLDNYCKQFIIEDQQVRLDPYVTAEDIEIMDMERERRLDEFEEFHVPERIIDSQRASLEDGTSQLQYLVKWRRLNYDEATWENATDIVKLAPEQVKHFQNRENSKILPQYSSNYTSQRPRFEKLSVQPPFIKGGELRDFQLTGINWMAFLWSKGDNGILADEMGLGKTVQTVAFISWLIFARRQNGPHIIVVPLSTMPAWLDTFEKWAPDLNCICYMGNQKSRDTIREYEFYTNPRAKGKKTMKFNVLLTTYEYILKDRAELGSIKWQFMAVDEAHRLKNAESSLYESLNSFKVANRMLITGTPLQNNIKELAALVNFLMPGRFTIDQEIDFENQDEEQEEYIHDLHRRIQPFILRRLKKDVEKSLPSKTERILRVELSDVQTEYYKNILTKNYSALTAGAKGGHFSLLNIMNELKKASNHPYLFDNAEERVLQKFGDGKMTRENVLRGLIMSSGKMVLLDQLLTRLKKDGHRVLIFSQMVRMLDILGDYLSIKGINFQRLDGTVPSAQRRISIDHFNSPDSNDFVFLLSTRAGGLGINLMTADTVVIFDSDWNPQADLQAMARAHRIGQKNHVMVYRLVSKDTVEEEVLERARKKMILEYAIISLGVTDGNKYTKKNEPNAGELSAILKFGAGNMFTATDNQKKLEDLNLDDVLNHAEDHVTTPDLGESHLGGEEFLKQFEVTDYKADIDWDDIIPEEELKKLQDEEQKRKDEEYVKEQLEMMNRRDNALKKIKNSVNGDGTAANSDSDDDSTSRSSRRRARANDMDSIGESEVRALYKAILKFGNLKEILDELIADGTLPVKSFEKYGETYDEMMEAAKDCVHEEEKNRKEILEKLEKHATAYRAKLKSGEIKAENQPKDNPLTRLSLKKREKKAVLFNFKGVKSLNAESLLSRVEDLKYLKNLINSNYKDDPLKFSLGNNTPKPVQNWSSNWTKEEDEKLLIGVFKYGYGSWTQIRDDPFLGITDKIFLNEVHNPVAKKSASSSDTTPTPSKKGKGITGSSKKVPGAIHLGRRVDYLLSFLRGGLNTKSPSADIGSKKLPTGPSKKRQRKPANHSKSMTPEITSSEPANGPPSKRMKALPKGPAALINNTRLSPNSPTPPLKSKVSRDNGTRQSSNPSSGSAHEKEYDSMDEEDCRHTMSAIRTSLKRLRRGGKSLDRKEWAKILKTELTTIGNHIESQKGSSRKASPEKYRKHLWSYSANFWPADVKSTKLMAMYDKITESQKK

Sequence of Sialic acid-binding Ig-like lectin 9 (Homo sapiens) (Q9Y336 whole entry): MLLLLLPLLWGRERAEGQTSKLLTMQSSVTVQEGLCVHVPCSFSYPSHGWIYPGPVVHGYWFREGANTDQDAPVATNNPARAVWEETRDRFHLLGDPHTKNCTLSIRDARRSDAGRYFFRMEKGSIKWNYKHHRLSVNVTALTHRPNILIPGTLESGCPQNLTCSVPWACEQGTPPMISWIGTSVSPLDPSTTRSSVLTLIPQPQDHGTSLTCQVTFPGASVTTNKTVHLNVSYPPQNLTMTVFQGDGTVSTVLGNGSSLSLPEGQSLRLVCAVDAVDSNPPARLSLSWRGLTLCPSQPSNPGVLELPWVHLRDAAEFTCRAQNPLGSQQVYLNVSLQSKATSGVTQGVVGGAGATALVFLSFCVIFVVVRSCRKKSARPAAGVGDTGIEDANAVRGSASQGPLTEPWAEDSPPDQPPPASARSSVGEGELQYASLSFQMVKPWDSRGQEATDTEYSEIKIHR
Sequence of Protein translocase subunit SecA (Escherichia coli (strain K12)) (P10408 whole entry): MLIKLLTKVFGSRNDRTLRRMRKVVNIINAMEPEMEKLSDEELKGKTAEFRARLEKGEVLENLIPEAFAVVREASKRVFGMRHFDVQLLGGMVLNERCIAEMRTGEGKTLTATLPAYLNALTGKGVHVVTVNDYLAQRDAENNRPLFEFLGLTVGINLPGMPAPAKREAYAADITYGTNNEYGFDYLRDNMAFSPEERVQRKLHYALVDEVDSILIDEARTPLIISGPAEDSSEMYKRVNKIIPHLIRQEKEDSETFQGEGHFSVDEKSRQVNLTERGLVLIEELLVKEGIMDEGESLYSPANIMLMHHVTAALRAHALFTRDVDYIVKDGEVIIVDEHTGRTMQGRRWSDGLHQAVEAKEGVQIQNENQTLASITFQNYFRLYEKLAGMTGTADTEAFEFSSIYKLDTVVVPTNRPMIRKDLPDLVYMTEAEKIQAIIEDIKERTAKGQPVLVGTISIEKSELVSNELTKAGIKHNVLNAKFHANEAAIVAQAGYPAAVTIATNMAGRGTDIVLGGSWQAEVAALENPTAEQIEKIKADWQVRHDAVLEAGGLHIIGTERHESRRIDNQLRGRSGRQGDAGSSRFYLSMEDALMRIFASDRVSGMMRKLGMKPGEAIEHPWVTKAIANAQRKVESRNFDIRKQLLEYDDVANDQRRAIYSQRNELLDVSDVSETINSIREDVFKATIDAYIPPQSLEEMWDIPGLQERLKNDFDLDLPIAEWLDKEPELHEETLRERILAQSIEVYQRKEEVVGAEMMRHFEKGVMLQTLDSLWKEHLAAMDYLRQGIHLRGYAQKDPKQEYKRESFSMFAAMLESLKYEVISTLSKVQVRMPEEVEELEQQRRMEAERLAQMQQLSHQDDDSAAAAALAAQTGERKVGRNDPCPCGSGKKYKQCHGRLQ

On to `COc1ccc(C[C@H]2CN(c3nnc(C)s3)CC[C@@H]2OC)cc1`, for which the Percent Effect in assay [1] is -4.17%; in [2], 5.33%; in assay [3] it was -2.8%; in [4], -1.52%; with Trypanosoma cruzi, 2.7%; in [5], -49.6%. In addition, the Percent Effect in [6] was 5.81%; in the assay filed under Homo sapiens, 3.46%; in assay [7], -34.4%; in [8], 7.5%; in assay [9] it was 86.4%.
As to `O=C(CC1CN(Cc2ccccc2)CCO1)NC1CCCC1` (stereo not drawn), the Percent Effect in [1] is -6.09%; in assay [2], 24.3%; in assay [3] it was -1.42%; in [4] it was 7.65%; with Trypanosoma cruzi it was 7.62%; in assay [5] it was 8.33%. The Percent Effect in assay [6] was 7.35%; in the assay filed under Homo sapiens it was 15.4%; in assay [7] it was 7.92%; in [8] it was 23.2%; in assay [9], -6.96%.
In the case of `NC(=O)C1(Cc2ccccc2-c2ccccc2)CCCN(CC2CC2)C1` (stereo not drawn), the Percent Effect in assay [1] is -0.127%; in assay [2], 0%; in assay [3] it was 8.02%; in assay [4] it was 1.63%; with Trypanosoma cruzi, 3.15%; in [5] it was 0.233%. Besides, the Percent Effect in [6] is 5.2%; in the assay listed under Homo sapiens, -4.55%; in [7] it was 2.13%; in assay [8] it was 3.85%; in [9], -2.97%.
In the case of `Fc1cccc(N2CCCC3(C2)CN(c2ncccn2)CCO3)c1` (stereo not drawn), the Percent Effect in [1] is -0.397%; in assay [2] it was 13%; in assay [3] it was 2.68%; in assay [4], -5.04%; with Trypanosoma cruzi, -2.66%; in assay [5], 3.23%. Besides, the Percent Effect was 9.4% in assay [6]; 23.1% in the assay filed under Homo sapiens; 7.41% in assay [7]; 14.1% in [8]; -4.87% in assay [9].
Take `O=C(CCc1cccs1)N1CCCCC1Cn1cccn1` (stereo not drawn): the Percent Effect in [1] is -6.87%; in assay [2] it was 10.4%; in [3], -2.34%; in assay [4], -15.4%; in the assay with Trypanosoma cruzi it was 5.19%; in [5], -1.47%. Besides, the Percent Effect in assay [6] is 10.4%; in the assay filed under Homo sapiens, 1.69%; in [7] it was 5.71%; in assay [8], 21.2%; in [9], -15.9%.
Regarding `COCc1noc(C2(c3ccc(OC)cc3)CCOCC2)n1`, the Percent Effect in [1] is -3.44%; in assay [2] it was 5.41%; in [3], 0.468%; in assay [4], 6.74%; with Trypanosoma cruzi it was -0.386%; in assay [5] it was 2.86%. Further, the Percent Effect in assay [6] was 14.1%; in the assay listed under Homo sapiens, 9.88%; in assay [7], 3.7%; in [8] it was 17.1%; in assay [9], -2.16%.
As for `CC(=O)N1CCN([C@@H]2CC[C@@H](NC(=O)c3cncc(C)c3)[C@H]2O)CC1`, the Percent Effect in assay [1] is -3.3%; in assay [2], -4.05%; in assay [3], 8.93%; in assay [4], -4.38%; with Trypanosoma cruzi, -3.75%; in assay [5], -2.09%. Besides, the Percent Effect was -3.28% in [6]; 18.6% in the assay filed under Homo sapiens; -2.15% in assay [7]; -11.7% in assay [8]; 15.5% in assay [9].
Consider `Cc1ccc(S(=O)(=O)NC2CNC(=O)C2)cc1C` (stereo not drawn), for which the Percent Effect is -5.32% in [1]; 8.22% in [2]; -5.53% in assay [3]; -8.87% in assay [4]; 0.588% with Trypanosoma cruzi; 1.82% in assay [5]. Besides, the Percent Effect in [6] was 3.9%; in the assay listed under Homo sapiens, -1.25%; in assay [7] it was 7.53%; in assay [8], 12.5%; in [9], -3.53%.
